In PubChem BioAssay AID1159580 (chemical genetic matrix, 2015):
The campaign covered roughly 5,500 compounds. About 2,000 (36%) were called active. Roughly 18% stayed inconclusive and do not appear here. No stated cut-off is given here; in the data, active means normalized growth mostly below about 0.91 (no sharp cut-off); inconclusive means no clear call, values can overlap the other calls; inactive means mostly above about 0.92. This is one part of the list.

Experiment: chemical genetic growth profiling, strain panel (AID 1159580);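 further: tested at 20 µM; growth read once vehicle control cultures reached saturation at 30 °C; 1 = growth at the plate median or of vehicle wells; lower values mean less growth of the strain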
Settings: S. cerevisiae deletion strains, growth OD

Measured: normalized growth

CC(C)NCC(O)c1ccc(NS(C)(=O)=O)cc1 (stereo unspecified)
inactive: locus YAL040C, strain CLN3, active compounds read low 1.01 | locus YCL061C, strain MRC1 (second series), active compounds read low 1 | locus YDR363W, strain ESC2, active compounds read low 0.973 | locus YER002W, strain NOP16, active compounds read low 1 | locus YGR078C, strain PAC10, active compounds read low 1.01 | locus YJR075W, strain HOC1, active compounds read low 0.986 | locus YMR263W, strain SAP30, active compounds read low 1 | locus YMR307W, strain GAS1, active compounds read low 1.02 | locus YNL153C, strain GIM3, active compounds read low 1.04 | locus YNL175C, strain NOP13, active compounds read low 1 | locus YNL197C, strain WHI3, active compounds read low 1.01 | locus YNL224C, strain SQS1, active compounds read low 1 | locus YNL322C, strain KRE1, active compounds read low 0.985 | locus YOR083W, strain WHI5 (second series), active compounds read low 1 | locus YPL055C, strain LGE1, active compounds read low 0.977 | locus YPL241C, strain CIN2, active compounds read low 0.999
